Results published in PubChem BioAssay (Tox21).
Activity calls are given as the source filed them. The call rests on the fitted dose curve; in most records, active means well fitted activation curve with a large enough effect in the repeat runs; inconclusive means weak or mixed curves; inactive means flat fitted curve, though single readings scatter.

Molecular target: KiSS-1 receptor (Homo sapiens) (UniProt Q969F8)
Experiment: Human kisspeptin (KISS1R) small molecule agonists, calcium flux assay in KISS1R-HEK293 cells (AID 1920064)
Conditions: KISS1R-HEK293, calcium flux fluorescence, agonist; series mostly up to 76.8 µM; activation: at the top concentration
Description: National Center for Advancing Translational Sciences [NCATS]
Division of Preclinical Innovation [DPI]
U.S. Environmental Protection Agency [EPA]
National Institutes of Environmental Health Sciences [NIEHS]
National Toxicology Program [NTP]
U.S. Food and Drug Administration [FDA]
Kisspeptin and its receptor KISS1R play key roles in mammalian reproduction due to their involvement in the onset of puberty and control of the hypothalamic-pituitary-gonadal axis such as regulates GnRH release from the hypothalamus. The kisspeptin/KISS1R system also plays a direct role in peripheral organs (including the ovary, testis, uterus, and placenta) and is implicated in reproductive diseases such as miscarriage and polycystic ovary syndrome (PCOS). Abnormal KISS1R activity is associated with abnormal puberty, infertility, endometriosis, and hormone-dependent tumors. The KISS1 receptor (KISS1R, also called GPR54), a G-protein-coupled receptor (GPCR), acts (through phospholipase C) to increase intracellular inositol trisphosphate and then release intracellular calcium stores. Cell-based KISS1R-HEK293 assay is using HEK293 cells that have been genetically engineered to express the human KISS1R, which activity can be measured by calcium signaling. A compound/drug can activate (agonist) KISS1R that can be monitored by levels of intracellular calcium.
KISS1R-HEK293 cells developed by Codex Corp contain human KISS1R gene, which was stably integrated into HEK 293 cells. The compound activation can be detected by fluorescence intensity via calcium flux assay. This cell line has been used to screen the Tox21 10K compound library to identify agonists of KISS1R.
KISS1R-Hek293 cells were dispensed at 1500 cells/4uL/well in 1536-well black wall/clear bottom plates using a multidrop dispenser. After the assay plates were incubated at a 37 C/5% CO2 incubator for 18 hours, 4 microL of Calcium Dye Solution was added to each well. The plates were incubated at 37 C for 1 hour. And then 23 nL of compounds dissolved in DMSO, positive controls, or DMSO only was transferred to the assay plate by a pin tool station. The fluorescence intensity in the plates was measured using FDSS 7000EX kinetic plate reader with a filter set of Ex/Em=480/540 for 3 min at 1 sec intervals. Each test compound was measured at 15 concentrations and in triplicates.
On the % scale 0 is the no-effect control and ±100 the full control effect.

Chain of KiSS-1 receptor (Homo sapiens) (Q969F8 whole entry, looked up): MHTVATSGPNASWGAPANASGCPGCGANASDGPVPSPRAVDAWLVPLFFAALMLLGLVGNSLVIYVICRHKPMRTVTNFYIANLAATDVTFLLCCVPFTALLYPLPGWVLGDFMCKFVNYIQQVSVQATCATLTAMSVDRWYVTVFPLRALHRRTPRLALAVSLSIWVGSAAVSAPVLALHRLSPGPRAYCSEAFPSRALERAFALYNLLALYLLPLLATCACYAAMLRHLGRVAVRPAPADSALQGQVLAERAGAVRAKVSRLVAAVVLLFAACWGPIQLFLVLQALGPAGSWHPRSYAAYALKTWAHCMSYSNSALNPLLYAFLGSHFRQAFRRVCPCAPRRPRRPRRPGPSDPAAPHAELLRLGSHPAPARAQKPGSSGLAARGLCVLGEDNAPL

| Structure (SMILES) | activation |
| --- | --- |
| [Cu+] | 0.885% (inactive) |
| CCCCCCC(CO)CCCC (stereo not given) | -0.205% (inactive) |
| CCN(CC)C(=O)/C(C#N)=C/c1cc(O)c(O)c([N+](=O)[O-])c1 | -1.96% [at 35.3 µM] (inactive) |
| O=C(CCCN1CCC(O)(c2ccc(Br)cc2)CC1)c1ccc(F)cc1 | -1.09% [at 35.3 µM] (inactive) |
| CC(=O)[C@@]1(O)CC[C@H]2[C@@H]3C[C@H](C)C4=CC(=O)CC[C@]4(C)[C@H]3CC[C@@]21C | 0.0039% [at 35.3 µM] (inactive) |
| Oc1cccc2cc3cccc(O)c3c(O)c12 | -4.16% (inactive) |
| Cc1occc(=O)c1OC(=O)C(C)C | 0.435% (inactive) |
| COC(=O)CS | 1.36% (inactive) |
| CCCCCCCC(=O)Oc1c(Br)cc(C#N)cc1Br | 7.89% (inactive) |
| CN(CCOc1ccc(NS(C)(=O)=O)cc1)CCc1ccc(NS(C)(=O)=O)cc1 | -0.814% [at 35.3 µM] (inactive) |
| Cc1cccc(C)c1OCC(=O)N[C@@H](Cc1ccccc1)[C@@H](O)C[C@H](Cc1ccccc1)NC(=O)[C@H](C(C)C)N1CCCNC1=O | -0.322% [at 35.3 µM] (inactive) |
| CCOC(=O)[C@H](CCc1ccccc1)N[C@@H](C)C(=O)N1Cc2cc(OC)c(OC)cc2C[C@H]1C(=O)O | -1.47% [at 35.3 µM] (inactive) |
| CCCCCCCCCCCCCC[n+]1ccccc1 | 24.3% (inactive) |
| COC(=O)CC#N | 0.0325% (inactive) |
| C1COC(NC(C2CC2)C2CC2)=N1 | 1.37% [at 35.3 µM] (inactive) |
| OCCN1C[C@H](O)[C@@H](O)[C@H](O)[C@H]1CO | 3.3% [at 35.3 µM] (inactive) |
| Oc1ccccc1Cc1ccccc1O | 0.171% (inactive) |
| CC(=O)c1cccnc1 | -0.902% (inactive) |
| COc1ccc(/C=C/S(=O)(=O)NC(=O)c2ccc(C)cc2Cl)cc1 | 1.16% (inactive) |
| ClC(Cl)(Br)Br | -1.57% (inactive) |

| Structure (SMILES) | activation |
| --- | --- |
| CN1CCN(Cc2cc(-c3ccc4[nH]c(=O)oc4c3)co2)[C@@H](c2ccc(F)cc2)C1 | 8.02% (inactive) |
| Cc1ccc2nc(N)[nH]c(=O)c2c1Sc1ccncc1 | -1.08% [at 35.3 µM] (inactive) |
| CCCCCOc1ccc(C2SC(=O)NC2=O)cc1OCC (stereo not given) | 0.936% [at 35.3 µM] (inactive) |
| CCCCN(CCCC)C(=O)N(CCCC)CCCC | 1.29% (inactive) |
| Cn1c(=O)c2c(ncn2CC(O)CO)n(C)c1=O (stereo not given) | -1.29% [at 35.3 µM] (inactive) |
| C=C(C)C(=O)OCC1CCCO1 (stereo not given) | 0.118% (inactive) |
| CC12CCC(CC1=O)C2(C)C (stereo not given) | -4.16% (inactive) |
| Cc1c(N=C=O)cccc1N=C=O | -2.98% (inactive) |
| CC1(C)CC(N)CC(C)(C)N1 | -3.56% (inactive) |
| CCO | 2.68% (inactive) |
| CC(=O)OCC(=O)[C@@]1(O)CCC2C3CCC4=CC(=O)CC[C@]4(C)C3[C@@H](O)C[C@@]21C (stereo not given in full) | 0.447% [at 35.3 µM] (inactive) |
| CCCCN1CCCC[C@H]1C(=O)Nc1c(C)cccc1C | 0.517% [at 35.3 µM] (inactive) |
| O=C1c2ccccc2S(=O)(=O)N1CCCCN1CCN(c2ncccn2)CC1 | 2.72% [at 35.3 µM] (inactive) |
| CC1(c2ccccc2)OC(C(=O)O)=CC1=O (stereo not given) | 0.446% [at 35.3 µM] (inactive) |
| CC(=O)OC1CCCCC1 | 0.429% (inactive) |
| Cc1cccc(C)c1C | -0.359% (inactive) |
| CCc1cc(S(=O)(=O)O)c2cc(C(C)C)cccc1-2 | 0.607% [at 35.3 µM] (inactive) |
| COC(=O)CCCCC(CCSS/C(CCO)=C(\C)N(C=O)Cc1cnc(C)nc1N)SC(C)=O (stereo not given) | -0.0703% [at 35.3 µM] (inactive) |
| COc1cc2c(cc1OC)C(C(C(=O)N(CCc1ccc(OC)c(OC)c1OC)CCc1ccc(OC)c(OC)c1OC)c1ccccc1)=NCC2 (stereo not given) | -0.0237% [at 35.3 µM] (inactive) |
| CCNC(=O)N1CCN(CCCC(c2ccc(F)cc2)c2ccc(F)cc2)CC1 | 0.0718% [at 35.3 µM] (inactive) |
